Measured values: PubChem BioAssay (Tox21)
Records with an inconclusive call do not appear. A number with no mark means an inactive call. Activity calls are given as the source filed them. Calls come from the whole dose curve; as a rule, active = well fitted activation curve with a large enough effect in the repeat runs; inconclusive = weak or mixed curves; inactive = flat fitted curve, though single readings scatter.

Assay: A CellTox Green Cytotoxicity Assay to monitor cytotoxicity in HepG2 cells - 8 hour (AID 1224890); note: nearly all actives have a fitted effect of over 45% in size
Details: CellTox Green fluorescence; series mostly up to 76.8 µM; cytotoxicity increase: at the top concentration
In short: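 HepG2, 600 cells/well premixed w/ CellTox Green; 5 h settle, 37 C/5% CO2; pintool cpd add (DMSO); 37 C, 40 h; fluorescence read at 0, 8, 16, 24, 32, 40 h.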
% is set by controls: 0 for no effect and ±100 for the full control effect; potency is the fitted concentration of half-maximal effect.

| SMILES | cytotoxicity increase | Potency |
| --- | --- | --- |
| O=[N+]([O-])c1cc(C(F)(F)F)c(Cl)c([N+](=O)[O-])c1Nc1ncc(C(F)(F)F)cc1Cl | 6.7% |  |
| CC#C[C@]1(O)CC[C@H]2[C@@H]3C[C@H](C)C4=CC(=O)CC[C@]4(C)[C@H]3CC[C@@]21C | -1.89% [at 35.3 µM] |  |
| CNC(=O)O/N=C(\C)C(C)S(C)(=O)=O (centres undefined) | 11.6% [at 725 µM] |  |
| O=P(Cl)(Cl)Cl | -2.47% |  |
| O=Cc1ccccc1 | 0.732% |  |
| N#Cc1c[nH]cc1-c1cccc2c1OC(F)(F)O2 | 6.38% |  |
| COc1nc(C)nc(NC(=O)NS(=O)(=O)c2ccccc2Cl)n1 | 7.56% |  |
| c1ccc(N=NNc2ccccc2)cc1 | 1.27% |  |
| O.O.O.O=C([O-])[C@H]([O-])[C@@H]([O-])C(=O)[O-].O=C([O-])[C@H]([O-])[C@@H]([O-])C(=O)[O-].[K+].[K+].[Sb+3].[Sb+3] | -11% |  |
| Nc1ccc(N=Nc2ccccc2)cc1 | 8.9% |  |
| CCC[CH2][Sn]([CH2]CCC)([CH2]CCC)[O][Sn]([CH2]CCC)([CH2]CCC)[CH2]CCC |  | 0.676 µM (active) |
| C#CCO | -11.5% |  |
| ClCBr | -5.34% |  |
| COP(=S)(OC)Oc1nc(Cl)c(Cl)cc1Cl | -14% |  |
| CC(=O)[O][Sn]([c]1ccccc1)([c]1ccccc1)[c]1ccccc1 |  | 13.8 µM (active) |
| CCCCCON=O | 1.89% |  |
| OCC(Br)CBr (centres undefined) | 1.25% |  |
| [O]=[Cr](=[O])([OH])[O][Cr](=[O])(=[O])[OH] |  | inactive |
| N#CC(C#N)=NNc1cccc(Cl)c1 | 3.41% |  |
| CO/N=C(/C1=NOCCO1)c1ccccc1Oc1ncnc(Oc2ccccc2Cl)c1F | -11.4% |  |

| SMILES | cytotoxicity increase | Potency |
| --- | --- | --- |
| CC(C)C(Nc1ccc(C(F)(F)F)cc1Cl)C(=O)OC(C#N)c1cccc(Oc2ccccc2)c1 (centres undefined) | -11.1% |  |
| [Cl-].[Cl-].[Sn+2] | 0.309% |  |
| COP(=O)(OC)O/C(=C\Cl)c1cc(Cl)c(Cl)cc1Cl | 0.995% |  |
| CCCN | 6.14% |  |
| O=S1OCC2C(CO1)C1(Cl)C(Cl)=C(Cl)C2(Cl)C1(Cl)Cl (centres undefined) |  | 54.9 µM (active) |
| CSSC | -11.4% |  |
| CC(C)(C)c1ccc(OP(=O)(Oc2ccccc2)Oc2ccccc2)cc1 | 7.15% |  |
| C=CCBr | 0.926% |  |
| CC(C)=CCN1CC[C@@]2(C)c3cc(O)ccc3C[C@@H]1[C@@H]2C | -12.3% |  |
| CC[C@]1(O)CC[C@H]2[C@@H]3CCC4=CCCC[C@@H]4[C@H]3CC[C@@]21C | 7.5% [at 35.3 µM] |  |
| O=C1C(Cl)=C(Cl)C(=O)C(Cl)=C1Cl |  | 21.9 µM (active) |
| ClC(Cl)C(Cl)(Cl)Cl | 2.54% |  |
| CO/N=C(\C(=O)OC)c1ccccc1CO/N=C(\C)c1cccc(C(F)(F)F)c1 | -17.6% |  |
| Clc1c(Cl)c(Cl)c(Cl)c(Cl)c1Cl | 1.99% [at 6.97 µM] |  |
| CCNS(=O)(=O)C(F)(F)C(F)(F)C(F)(F)C(F)(F)C(F)(F)C(F)(F)C(F)(F)C(F)(F)F | 0.782% |  |
| CC(C)N(C(=O)SC/C(Cl)=C/Cl)C(C)C | 6.8% |  |
| CSC1=N[C@@](C)(c2ccccc2)C(=O)N1Nc1ccccc1 | 0.98% |  |
| CCn1cc[n+](C)c1 (tested in a mixture with another compound) | -1.49% |  |
| c1ccc2c(c1)cc1ccc3cccc4ccc2c1c34 | -6.2% |  |
